Results published in PubChem BioAssay (EPA / NIEHS).
Inconclusive results are not listed. Some compounds were tested as several samples or in several runs, with calls that do not always agree. Activity calls are given as the source filed them. The calls were made as follows, unless noted: active = hit-call score of the fitted dose curve at least 0.9, where 1 is the maximum; inactive = score below 0.9.

Legend:
[1] = target: Oxysterols receptor LXR-beta (Homo sapiens) (UniProt P55055); test: ATG_LXRb_TRANS: Attagene TRANS-FACTORIAL HepG2 Assay for human Liver X Receptor beta (LXRb) (AID 2282981; active = hit-call score of the fitted dose curve at least 0.9, where 1 is the maximum); settings: HepG2 Attagene TRANS GAL4-LXRb reporter, mRNA
Chain of Oxysterols receptor LXR-beta (Homo sapiens) (P55055 whole entry, looked up, the tested form may be a part): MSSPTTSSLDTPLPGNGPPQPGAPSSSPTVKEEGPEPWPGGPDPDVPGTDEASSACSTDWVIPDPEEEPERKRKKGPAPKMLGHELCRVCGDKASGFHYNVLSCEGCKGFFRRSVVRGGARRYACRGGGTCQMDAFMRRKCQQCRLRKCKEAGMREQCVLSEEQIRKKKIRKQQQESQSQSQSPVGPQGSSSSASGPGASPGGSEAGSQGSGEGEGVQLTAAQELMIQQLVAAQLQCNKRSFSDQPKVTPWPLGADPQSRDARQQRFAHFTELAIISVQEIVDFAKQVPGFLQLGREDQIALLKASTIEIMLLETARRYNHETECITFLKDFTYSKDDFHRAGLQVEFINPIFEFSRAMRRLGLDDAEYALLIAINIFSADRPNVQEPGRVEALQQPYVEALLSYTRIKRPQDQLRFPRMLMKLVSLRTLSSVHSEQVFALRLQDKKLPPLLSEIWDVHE
Procedure, shortened: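 After 24 h of chemical treatment, transfected HepG2 cells yield total RNA; reporter cDNA is PCR-amplified, FAM-labelled, HpaI-cut and run on capillary electrophoresis. Signal reflects chimeric LXRb-Gal4 activity on GAL4-UAS reporters.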

[2] = ATG_M_06_TRANS: Attagene TRANS-FACTORIAL HepG2 Assay for M06 Transcription Factor (Internal Marker) (AID 2282983; active = hit-call score of the fitted dose curve at least 0.9, where 1 is the maximum;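 also: reporter transcript level by RT-PCR then capillary electrophoresis fluorescence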); settings: HepG2 Attagene TRANS M06 internal marker reporter
Procedure, shortened: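 Background-control reporter readout: after 24 h chemical exposure of transiently transfected HepG2 (GAL4-UAS reporter units), mRNA quantified by RT-PCR with fluorescent labeling and capillary electrophoresis. Gain-of-signal fitting against DMSO baseline.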

[3] = target: Nuclear receptor subfamily 4 group A member 2 (Homo sapiens) (UniProt P43354); test: ATG_NURR1_TRANS: Attagene TRANS-FACTORIAL HepG2 Assay for human Nuclear Receptor Related Protein 1 (NURR1) (AID 2282985; active = hit-call score of the fitted dose curve at least 0.9, where 1 is the maximum); settings: HepG2 Attagene TRANS reporter, mRNA readout
Chain of Nuclear receptor subfamily 4 group A member 2 (Homo sapiens) (P43354 whole entry, looked up, the tested form may be a part): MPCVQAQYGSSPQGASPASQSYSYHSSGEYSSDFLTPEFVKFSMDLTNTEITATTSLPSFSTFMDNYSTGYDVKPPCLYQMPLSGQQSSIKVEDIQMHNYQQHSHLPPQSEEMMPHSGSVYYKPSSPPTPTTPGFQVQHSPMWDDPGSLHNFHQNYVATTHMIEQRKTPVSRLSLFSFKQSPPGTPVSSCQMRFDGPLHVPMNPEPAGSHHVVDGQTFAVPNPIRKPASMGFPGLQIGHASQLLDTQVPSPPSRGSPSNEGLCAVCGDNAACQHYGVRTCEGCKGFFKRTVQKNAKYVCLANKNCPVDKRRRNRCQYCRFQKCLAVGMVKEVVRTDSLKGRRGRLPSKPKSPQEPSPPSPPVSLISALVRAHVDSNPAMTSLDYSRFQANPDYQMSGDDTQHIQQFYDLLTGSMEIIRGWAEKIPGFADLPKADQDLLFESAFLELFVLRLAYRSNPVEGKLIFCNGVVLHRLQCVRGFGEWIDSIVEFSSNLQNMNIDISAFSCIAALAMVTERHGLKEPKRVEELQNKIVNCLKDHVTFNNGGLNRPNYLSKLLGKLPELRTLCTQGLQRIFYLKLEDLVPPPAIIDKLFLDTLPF
Procedure, shortened: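 Measures transcriptional activation by an exogenous NR-Gal4 chimera in transfected HepG2 liver cells. After 24 h, reporter RNA is reverse-transcribed, amplified and resolved by capillary electrophoresis; DMSO defines baseline.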

[4] = target: Transcriptional activator Myb (Homo sapiens) (UniProt P10242); test: ATG_Myb_CIS: Attagene CIS-FACTORIAL HepG2 Assay for human Myeloblastosis (Myb) Proto-Oncogene Transcription Factor (AID 2282986); settings: HepG2 Attagene CIS-FACTORIAL Myb reporter transcription; actives raise or lower the signal
Chain of Transcriptional activator Myb (Homo sapiens) (P10242 whole entry, looked up): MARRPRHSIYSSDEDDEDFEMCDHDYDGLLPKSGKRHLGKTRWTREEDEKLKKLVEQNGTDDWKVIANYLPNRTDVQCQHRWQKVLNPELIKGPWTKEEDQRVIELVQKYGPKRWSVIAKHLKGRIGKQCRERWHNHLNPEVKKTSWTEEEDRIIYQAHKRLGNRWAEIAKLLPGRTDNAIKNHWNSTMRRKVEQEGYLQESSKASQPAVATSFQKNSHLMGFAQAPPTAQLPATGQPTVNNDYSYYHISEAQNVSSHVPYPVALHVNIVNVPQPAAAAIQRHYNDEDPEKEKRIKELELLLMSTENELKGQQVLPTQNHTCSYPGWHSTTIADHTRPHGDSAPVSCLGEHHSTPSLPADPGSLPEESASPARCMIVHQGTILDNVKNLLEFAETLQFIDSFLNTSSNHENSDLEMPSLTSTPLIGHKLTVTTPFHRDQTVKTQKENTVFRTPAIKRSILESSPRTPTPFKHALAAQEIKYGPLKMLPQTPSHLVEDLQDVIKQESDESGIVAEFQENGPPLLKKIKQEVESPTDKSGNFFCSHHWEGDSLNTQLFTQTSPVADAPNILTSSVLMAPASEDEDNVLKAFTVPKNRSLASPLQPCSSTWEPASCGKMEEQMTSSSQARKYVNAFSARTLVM
Procedure, shortened: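 HepG2 cells were transiently transfected with cis-regulated multiple reporter transcription units reflecting endogenous Myb activity, then exposed to compound for 24 hours. Reporter mRNA was measured by RT-PCR with capillary electrophoresis; bidirectional fitting versus DMSO baseline.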

[5] = target: Nuclear respiratory factor 1 (Homo sapiens) (UniProt Q16656); test: ATG_NRF1_CIS: Attagene CIS-FACTORIAL HepG2 Assay for human Nuclear Respiratory Factor 1 (NRF1) Orphan Gene (AID 2282987); settings: HepG2 NRF1 cis-element reporter, Attagene multiplex; actives raise or lower the signal
Chain of Nuclear respiratory factor 1 (Homo sapiens) (Q16656 whole entry, looked up): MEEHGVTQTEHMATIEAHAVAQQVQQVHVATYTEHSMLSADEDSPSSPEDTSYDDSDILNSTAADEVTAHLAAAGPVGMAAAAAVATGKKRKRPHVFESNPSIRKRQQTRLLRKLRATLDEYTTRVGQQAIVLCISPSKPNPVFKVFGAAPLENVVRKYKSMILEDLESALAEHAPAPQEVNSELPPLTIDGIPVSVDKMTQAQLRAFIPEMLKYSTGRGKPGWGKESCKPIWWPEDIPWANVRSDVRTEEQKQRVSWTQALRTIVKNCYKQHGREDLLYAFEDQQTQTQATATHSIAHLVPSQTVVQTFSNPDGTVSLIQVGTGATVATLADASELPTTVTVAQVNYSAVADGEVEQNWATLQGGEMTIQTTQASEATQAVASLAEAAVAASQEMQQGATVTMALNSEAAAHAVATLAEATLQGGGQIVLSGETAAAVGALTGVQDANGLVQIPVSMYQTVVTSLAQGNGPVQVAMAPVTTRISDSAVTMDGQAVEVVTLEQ
Procedure, shortened: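 HepG2 cells transiently transfected with multiple reporter transcription units under cis-regulatory promoter control, so endogenous transcription-factor activity is read. After 24 h compound exposure, reporter mRNA quantified by RT-PCR, fluorescent labelling, HpaI digestion and capillary electrophoresis; bidirectional fitting versus DMSO.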

[6] = ATG_NFI_CIS: Attagene CIS-FACTORIAL HepG2 Assay for human Nuclear Factor I (NFI) (AID 2282989); settings: HepG2 cis-regulatory reporter, NFI response element transcription; actives raise or lower the signal
Procedure, shortened: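 Multiplexed cis-reporter system in human HepG2 cells reports native TF activity as reporter mRNA induction 24 h post-dose. Fragments labelled with 6-FAM, HpaI-digested and resolved by capillary electrophoresis; activity fitted both directions versus DMSO.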

[7] = target: Myc proto-oncogene protein (Homo sapiens) (UniProt P01106); test: ATG_Myc_CIS: Attagene CIS-FACTORIAL HepG2 Assay for human Myelocytomatosis (Myc) Proto-Oncogene Transcription Factor (AID 2282990); settings: HepG2, Attagene cis-reporter transcription factor activity; actives raise or lower the signal
Chain of Myc proto-oncogene protein (Homo sapiens) (P01106 whole entry, looked up, the tested form may be a part): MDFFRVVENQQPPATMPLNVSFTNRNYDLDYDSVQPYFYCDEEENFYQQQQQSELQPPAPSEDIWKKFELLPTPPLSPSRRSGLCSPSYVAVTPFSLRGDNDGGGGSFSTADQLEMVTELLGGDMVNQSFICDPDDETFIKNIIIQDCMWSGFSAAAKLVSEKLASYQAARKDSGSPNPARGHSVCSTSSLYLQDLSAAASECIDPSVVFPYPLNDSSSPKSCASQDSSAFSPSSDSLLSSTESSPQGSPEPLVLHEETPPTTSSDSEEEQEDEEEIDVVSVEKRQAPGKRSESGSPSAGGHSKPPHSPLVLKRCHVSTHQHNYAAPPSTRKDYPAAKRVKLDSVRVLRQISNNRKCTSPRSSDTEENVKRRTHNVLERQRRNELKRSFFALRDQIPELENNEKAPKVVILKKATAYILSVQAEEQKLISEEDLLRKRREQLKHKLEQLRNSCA
Procedure, shortened: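 After 24 h chemical treatment of HepG2 cells carrying multiplexed cis-regulated reporter constructs, reporter transcripts quantified by RT-PCR and capillary electrophoresis of fluorescent fragments. Gain or loss fitted against DMSO baseline.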

[8] = ATG_NF_kB_CIS: Attagene CIS-FACTORIAL HepG2 Assay for human Nuclear Factor Kappa B (NF-kB) (AID 2282991); settings: HepG2 Attagene cis-factorial NF-kB reporter mRNA; actives raise or lower the signal
Procedure, shortened: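 HepG2 cells transiently transfected with multiplexed cis-element reporter units measuring endogenous transcription factor activity; reporter mRNA read 24 h after dosing by RT-PCR, fluorescent labelling, HpaI digestion and capillary electrophoresis. Bidirectional fit against DMSO baseline.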

[9] = ATG_NRF2_ARE_CIS: Attagene CIS-FACTORIAL HepG2 Assay for human Nuclear Factor Erythroid 2 Related Factor 2 (NFR2) response to Antioxidant Response Elements (ARE) (AID 2282992); settings: HepG2 Attagene ARE/NRF2 reporter, transcription factor activity; actives raise or lower the signal;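 as to AC50: reporter mRNA level measured by RT-PCR and capillary electrophoresis fluorescence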
Procedure, shortened: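 Endogenous transcription factor activity in human liver HepG2 cells is tracked via a cis-element-driven reporter within a multiplexed set. mRNA induction is read by RT-PCR and capillary electrophoresis after 24 h, with DMSO as baseline.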

[10] = ATG_Oct_MLP_CIS: Attagene CIS-FACTORIAL HepG2 Assay for human Octamer-Binding Transcription Factor (Oct) (AID 2282993); settings: HepG2 Attagene cis-factorial Oct reporter, mRNA; actives raise or lower the signal
Procedure, shortened: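 After 24 h compound exposure, transfected HepG2 cells were lysed for total RNA; reporter-specific cDNA was PCR-amplified, fluorescently labelled and sized by capillary electrophoresis. Bidirectional curve fitting used DMSO as baseline.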

[11] = target: Cellular tumor antigen p53 (Homo sapiens) (UniProt P04637); test: ATG_p53_CIS: Attagene CIS-FACTORIAL HepG2 Assay for human p53 Transcription Factor (AID 2282994); settings: HepG2 p53 cis-element reporter, Attagene mRNA; actives raise or lower the signal
Chain of Cellular tumor antigen p53 (Homo sapiens) (P04637 whole entry, looked up, the tested form may be a part): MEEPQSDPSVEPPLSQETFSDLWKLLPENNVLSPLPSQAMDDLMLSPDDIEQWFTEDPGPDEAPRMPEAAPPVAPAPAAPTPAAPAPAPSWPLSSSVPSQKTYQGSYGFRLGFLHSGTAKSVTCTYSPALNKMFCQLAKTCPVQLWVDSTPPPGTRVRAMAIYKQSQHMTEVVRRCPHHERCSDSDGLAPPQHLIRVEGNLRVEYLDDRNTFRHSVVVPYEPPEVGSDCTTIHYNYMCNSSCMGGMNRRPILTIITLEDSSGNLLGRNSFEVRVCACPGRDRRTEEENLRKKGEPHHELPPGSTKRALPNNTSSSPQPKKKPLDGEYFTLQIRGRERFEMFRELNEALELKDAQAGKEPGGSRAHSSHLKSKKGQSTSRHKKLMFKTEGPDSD
Procedure, shortened: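 Steps: transfect HepG2 with multiplexed cis reporter constructs; dose chemicals 24 h; extract RNA, reverse-transcribe, PCR-amplify reporter sequences; FAM-label, HpaI-digest, resolve fragments by CE. Activity fitted both directions relative to DMSO.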

[12] = BSK_3C_TissueFactor: BioMAP Diversity Plus: 3C Assay for Tissue Factor Biomarker Activity (AID 2282997); settings: BioMAP 3C HUVEC, tissue factor biomarker readout; actives raise or lower the signal
Procedure, shortened: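 Tissue factor on primary human umbilical vein endothelium was read by ELISA 24 h after dosing, gain or loss relative to DMSO. Cytotoxicity ran alongside via SRB (0.1%, TCA-fixed, 560 nm).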

[13] = BSK_3C_uPAR: BioMAP Diversity Plus: 3C Assay for Urokinase-type plasminogen activator receptor (uPAR) Biomarker Activity (AID 2282998); settings: BioMAP 3C HUVEC, uPAR biomarker ELISA; actives raise or lower the signal
Procedure, shortened: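 Values derive from bidirectional curve fitting relative to DMSO, which served as baseline of activity. uPAR was measured by ELISA in human umbilical vein endothelial primary cultures 24 h after compound addition.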

[14] = BSK_3C_VCAM1: BioMAP Diversity Plus: 3C Assay for Vascular cell adhesion molecule 1 (VCAM1) Biomarker Activity (AID 2282999); settings: BioMAP 3C HUVEC, VCAM1 ELISA, cytokine-stimulated; actives raise or lower the signal
Procedure, shortened: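 Activity fitted in both directions relative to DMSO, with ELISA measurement of the surface marker on primary HUVEC (3C) at 24 h post-treatment; parallel SRB staining (0.1% SRB, TCA-fixed, 560 nm) flagged overt cytotoxicity.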

[15] = target: Glucocorticoid receptor (Homo sapiens) (UniProt P04150); test: ATG_GR_TRANS: Attagene TRANS-FACTORIAL HepG2 Assay for human Glucocorticoid Receptor (GR) (AID 2282978; active = hit-call score of the fitted dose curve at least 0.9, where 1 is the maximum;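 also: activators score as hits since higher reporter transcript over DMSO is fitted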); settings: HepG2 Attagene TRANS GR reporter, mRNA transcription
Chain of Glucocorticoid receptor (Homo sapiens) (P04150 whole entry, looked up, the tested form may be a part): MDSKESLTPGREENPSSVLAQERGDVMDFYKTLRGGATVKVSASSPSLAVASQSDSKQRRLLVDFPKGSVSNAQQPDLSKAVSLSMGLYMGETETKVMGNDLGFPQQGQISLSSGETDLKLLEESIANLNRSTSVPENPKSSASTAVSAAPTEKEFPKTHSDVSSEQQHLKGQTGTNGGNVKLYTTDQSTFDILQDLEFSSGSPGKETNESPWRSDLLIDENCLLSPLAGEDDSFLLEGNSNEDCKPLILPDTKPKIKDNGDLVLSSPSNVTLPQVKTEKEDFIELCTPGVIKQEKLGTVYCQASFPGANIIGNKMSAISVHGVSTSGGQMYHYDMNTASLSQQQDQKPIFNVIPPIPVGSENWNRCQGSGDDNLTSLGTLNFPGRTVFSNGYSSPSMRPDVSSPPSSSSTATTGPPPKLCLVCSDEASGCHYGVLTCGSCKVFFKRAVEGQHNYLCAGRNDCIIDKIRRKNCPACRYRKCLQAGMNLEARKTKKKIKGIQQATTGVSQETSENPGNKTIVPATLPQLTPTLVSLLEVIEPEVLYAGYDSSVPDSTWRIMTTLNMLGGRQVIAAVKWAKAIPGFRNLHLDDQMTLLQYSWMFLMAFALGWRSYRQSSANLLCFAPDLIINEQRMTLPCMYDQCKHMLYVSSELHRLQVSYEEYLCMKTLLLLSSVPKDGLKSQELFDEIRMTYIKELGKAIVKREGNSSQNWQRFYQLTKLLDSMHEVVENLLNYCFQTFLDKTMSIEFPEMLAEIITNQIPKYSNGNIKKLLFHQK
Procedure, shortened: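 HepG2 cells transiently transfected with multiplexed reporter units in which chimeric NR-GAL4 proteins drive GAL4-UAS reporters; 24 h compound exposure. Reporter mRNA measured by RT-PCR, 6-FAM labelling, HpaI digestion and capillary electrophoresis; gain-of-signal fitted versus DMSO.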

[16] = target: Oxysterols receptor LXR-alpha (Homo sapiens) (UniProt Q13133); test: ATG_LXRa_TRANS: Attagene TRANS-FACTORIAL HepG2 Assay for human Liver X Receptor alpha (LXRa) (AID 2282980; active = hit-call score of the fitted dose curve at least 0.9, where 1 is the maximum); settings: HepG2 Attagene TRANS reporter, LXRa transactivation
Chain of Oxysterols receptor LXR-alpha (Homo sapiens) (Q13133 whole entry, looked up, the tested form may be a part): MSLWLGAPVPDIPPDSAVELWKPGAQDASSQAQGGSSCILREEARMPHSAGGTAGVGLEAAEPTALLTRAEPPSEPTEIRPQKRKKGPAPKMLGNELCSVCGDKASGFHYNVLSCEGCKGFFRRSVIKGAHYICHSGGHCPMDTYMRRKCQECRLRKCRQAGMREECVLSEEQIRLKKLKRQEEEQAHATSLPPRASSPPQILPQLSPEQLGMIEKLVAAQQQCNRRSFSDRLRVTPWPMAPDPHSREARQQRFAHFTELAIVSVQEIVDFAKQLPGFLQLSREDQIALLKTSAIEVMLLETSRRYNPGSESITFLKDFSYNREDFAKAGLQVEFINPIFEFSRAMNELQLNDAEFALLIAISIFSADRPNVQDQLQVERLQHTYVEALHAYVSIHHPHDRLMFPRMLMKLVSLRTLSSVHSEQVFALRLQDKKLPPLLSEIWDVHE
Procedure, shortened: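 Chemical-induced reporter mRNA measured by RT-PCR with fluorescent labelling and capillary electrophoresis after 24 h dosing of transiently transfected HepG2 cells expressing exogenous NR-Gal4 chimeras; increases scored against DMSO baseline.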

[17] = target: Hepatocyte nuclear factor 4-alpha (Homo sapiens) (UniProt P41235); test: ATG_HNF4a_TRANS: Attagene TRANS-FACTORIAL HepG2 Assay for human Hepatocyte Nuclear Factor 4 alpha (HNF4a) (AID 2282982; active = hit-call score of the fitted dose curve at least 0.9, where 1 is the maximum); settings: HepG2 HNF4a transactivation reporter, mRNA readout
Chain of Hepatocyte nuclear factor 4-alpha (Homo sapiens) (P41235 whole entry, looked up): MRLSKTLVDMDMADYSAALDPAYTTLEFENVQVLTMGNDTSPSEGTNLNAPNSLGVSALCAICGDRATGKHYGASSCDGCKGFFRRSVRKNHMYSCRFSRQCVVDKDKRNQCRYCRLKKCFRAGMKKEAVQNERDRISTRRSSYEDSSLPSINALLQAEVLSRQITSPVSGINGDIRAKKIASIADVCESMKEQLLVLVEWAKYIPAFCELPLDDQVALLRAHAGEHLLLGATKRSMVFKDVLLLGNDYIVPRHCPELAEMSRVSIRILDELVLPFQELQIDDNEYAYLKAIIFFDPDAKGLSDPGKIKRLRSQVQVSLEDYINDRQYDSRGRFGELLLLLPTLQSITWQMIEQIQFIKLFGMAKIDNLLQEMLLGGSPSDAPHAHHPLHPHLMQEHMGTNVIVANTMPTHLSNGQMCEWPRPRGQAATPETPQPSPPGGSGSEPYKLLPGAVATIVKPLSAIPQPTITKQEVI
Procedure, shortened: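 Multiplexed reporter assay: transfected HepG2, 24 h exposure, total RNA → oligo(dT) RT → PCR → 6-FAM extension → HpaI digest → CE fluorescence. DMSO = negative control.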

[18] = ATG_M_32_TRANS: Attagene TRANS-FACTORIAL HepG2 Assay for M32 Transcription Factor (Internal Marker) (AID 2282984; active = hit-call score of the fitted dose curve at least 0.9, where 1 is the maximum;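 also: transcript level of a background control reporter unit measured by RT-PCR and capillary electrophoresis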); settings: HepG2 Attagene TRANS M32 internal marker reporter
Procedure, shortened: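 Cell-based TRANS-format assay in HepG2: exogenous chimeric GAL4 reporter units transiently expressed, compounds applied 24 h. Reporter mRNA detected by RT-PCR plus capillary electrophoresis; this readout is an internal background marker.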

Measured: AC50

C=CC(=O)NCNC(=O)C=C
active: [8] 100 µM | [9] 61.1 µM
inactive: [1] | [2] | [3] | [4] | [5] | [6] | [7] | [10] | [11] | [12] | [13] | [14]

Cc1ccc(O)c(C)c1
inactive: [15] | [4] | [5] | [6] | [7] | [8] | [10] | [11] | [12] | [13] | [14]

CCSC(=O)N(CC)C1CCCCC1
inactive: [1] | [4] | [5] | [6] | [7] | [8] | [9] | [10] | [12] | [13] | [14]

CCCCCCCCCc1ccc(O)cc1
inactive: [16] | [1] | [17] | [2] | [18] | [3] | [4] | [5] | [6] | [7] | [8] | [10] | [11]
active: [4] 157 µM | [5] 174 µM | [7] 69 µM | [8] 68.8 µM | [12] 16.1 µM | [13] 15.5 µM | [14] 13.8 µM

Cc1ccccc1CO[C@@H]1C[C@@]2(C(C)C)CC[C@]1(C)O2
inactive: [1] | [2] | [18] | [3] | [4] | [5] | [6] | [7] | [8] | [10] | [12] | [13] | [14]
active: [16] 32 µM | [9] 2.86 µM

Sc1ccccc1
inactive: [15] | [1] | [2] | [18] | [3] | [4] | [5] | [6] | [7] | [8] | [10] | [12] | [13] | [14]

c1cc2ccc3cccc4ccc(c1)c2c34
active: [12] 5.47 µM
inactive: [1] | [17] | [2] | [18] | [3] | [4] | [5] | [6] | [7] | [8] | [9] | [10] | [11] | [13] | [14]

ClC1=C(Cl)[C@]2(Cl)[C@@H]3[C@@H]4C[C@@H]([C@H]5O[C@@H]45)[C@@H]3[C@@]1(Cl)C2(Cl)Cl
active: [9] 112 µM
inactive: [15] | [2] | [18] | [4] | [5] | [6] | [7] | [8] | [10] | [11] | [12] | [13] | [14]
